Inconclusive results are not listed. Activity calls are given as the source filed them. The call rests on the fitted dose curve; in most records, active means well fitted curve in the direction sought with a large enough effect; inconclusive means small, poorly fitted or top-dose-only effect, or another doubt; inactive means no such curve, though single readings can be large or run the other way.

Chain of Polyunsaturated fatty acid lipoxygenase ALOX15 (Homo sapiens) (P16050 whole entry, looked up): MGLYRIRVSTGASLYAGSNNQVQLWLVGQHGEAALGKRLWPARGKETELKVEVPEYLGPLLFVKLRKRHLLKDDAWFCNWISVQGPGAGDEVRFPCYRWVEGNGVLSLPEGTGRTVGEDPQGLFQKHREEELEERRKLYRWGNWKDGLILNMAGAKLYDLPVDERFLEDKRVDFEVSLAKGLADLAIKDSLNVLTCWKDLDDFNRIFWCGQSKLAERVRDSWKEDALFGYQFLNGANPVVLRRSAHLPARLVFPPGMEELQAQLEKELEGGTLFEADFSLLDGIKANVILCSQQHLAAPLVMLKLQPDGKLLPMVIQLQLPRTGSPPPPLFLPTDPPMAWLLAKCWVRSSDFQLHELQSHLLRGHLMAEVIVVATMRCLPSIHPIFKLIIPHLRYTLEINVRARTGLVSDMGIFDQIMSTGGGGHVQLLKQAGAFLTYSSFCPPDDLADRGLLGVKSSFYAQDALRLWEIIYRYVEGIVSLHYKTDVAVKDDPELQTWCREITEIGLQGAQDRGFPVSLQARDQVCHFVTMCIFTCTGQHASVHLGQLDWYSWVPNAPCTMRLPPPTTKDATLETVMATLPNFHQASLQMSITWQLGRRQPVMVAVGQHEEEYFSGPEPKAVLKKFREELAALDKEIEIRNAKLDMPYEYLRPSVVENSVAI

The target of the experiment is Polyunsaturated fatty acid lipoxygenase ALOX15 (Homo sapiens) (UniProt P16050). Description: Counterscreen qHTS for inhibitors of human arachidonate 12S-lipoxygenase (ALOX12): ALOX15 Assay. The note with it: purified ALOX15 enzyme activity; series mostly up to 110 µM. The gist of the method:
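Purified human ALOX15 (15hLO-1) at 40 nM in 25 mM HEPES, 0.01% Triton X-100, pH 7.5, preincubated with compound 15 min at RT. Then 50 uM arachidonic acid for 30 min; hydroperoxide detected by Fe-xylenol orange as the 573/405 nm absorbance ratio.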
On the technique in general: The purpose of a counterscreen is to sort out artefacts and off-target activity.
On to `CC(=O)NCCC(=O)N1Cc2ccccc2CC2(CCN(CC3CCNC3)CC2)C1` (stereo not drawn), for which the outcome was inactive.
As for `Cn1nc(C2CCNC2)c2c(C(=O)NC3CC3)cc(C3CC3)nc21` (stereo not drawn), the entry is “inactive”; as for `CC(C)CCN1CCn2c(nn(-c3ccc(Cl)cc3)c2=O)C1`, “inactive”; as for `O=C1NCc2ccccc2CC12CCCN2Cc1ccsc1` (stereo not drawn), “inactive”.
As for `NCc1cccc(-c2ccccc2F)c1`, the entry is “inactive”; as for `O=C(N1CCCC1)N1CCn2c(nnc2-c2cncc(Br)c2)C1`, “inactive”; as for `N#Cc1ccc(CN2CCC3(CN[S+](=O)([O-])c4cnccc4O3)C2)cc1` (stereo not drawn), “inactive”.
As for `O=C(N1CCCCC1)N1CCCC(c2nnc3n2CCNC3)C1` (stereo not drawn), the entry is “inactive”; as for `O=C1NCc2ccccc2CC12CCN(Cc1cccc(F)c1F)C2` (stereo not drawn), “inactive”; as for `Cc1ccc(-c2ccccc2C=O)cc1Cl`, “inactive”.
For the compound `CCOc1cccc(CN2CCCC23Cc2ccccc2CNC3=O)c1` (stereo not drawn), the result was inactive.
Consider `O=C(c1ccccn1)N1CCn2c(nn(-c3ccc(Cl)cc3)c2=O)C1`, for which the call was inactive.
For the compound `CN(c1ccc(Cl)c(Cl)c1)C1CNC1`, the outcome was inactive.
As for `COCCNC(=O)c1cc(C)nc2onc(C3CCCNC3)c12` (stereo not drawn), the entry is “inactive”; as for `N#Cc1cccc(CN2CCCC(c3nc4ccc(F)cc4c(=O)[nH]3)C2)c1` (stereo not drawn), “inactive”.
As for `c1cncc(CN2CCn3c(nnc3C3CCCNC3)C2)c1` (stereo not drawn), the entry is “inactive”; as for `O=C(c1ccncc1)N1CCCC(c2nnc3n2CCNC3)C1` (stereo not drawn), “inactive”; as for `CN1CC(=O)N(C2CCCNC2)Cc2c1ncnc2N1CCN(Cc2ccccc2)CC1` (stereo not drawn), “inactive”.
As for `CC(=O)NCC(=O)N1Cc2ccccc2CC2(CCCN(CC3CCNC3)C2)C1` (stereo not drawn), the entry is “inactive”; as for `CN(C)CC(=O)N1Cc2ccccc2CC2(CCCN(CC3CCNC3)C2)C1` (stereo not drawn), “inactive”.
With `CN1CC(=O)N(C2CNC2)Cc2c(NC3CC3)ncnc21`, the result was inactive.
As for `CN(C)C(=O)N1CCCC(c2nnc3n2CCNC3)C1` (stereo not drawn), the entry is “inactive”; as for `Cc1cc(C)c(S(=O)(=O)c2nnn3c2nc(NCCCOC(C)C)c2ccccc23)c(C)c1`, “inactive”; as for `COc1cc(OC(F)(F)F)ccc1C(=O)NCc1nnc2n1C(C(=O)O)CC2` (stereo not drawn), “inactive”.
The entry for `CC(=O)N1CCCN(c2ncnc3c2CN(C2CCNCC2)C(=O)CN3C)CC1` is “inactive”; for `COCCNC(=O)c1cc(C)nc2onc(C3CCNC3)c12` (stereo not drawn) it is “inactive”; for `COc1ccc(-c2cc(C(=O)NCC(C)C)c3c(C4CCCN4)noc3n2)cc1` (stereo not drawn) it is “inactive”.
In the case of `Cc1cc(Cl)ccc1NC1CN(C(=O)OC(C)(C)C)C1`, the compound was called inactive.
The entry for `C[S+](=O)([O-])N1Cc2ccccc2OC2(CCN(C(=O)c3ccc(N)nc3)CC2)C1` is “inactive”; for `CN1CC(=O)N(C2CCNCC2)Cc2c1ncnc2N1CCCC(O)C1` (stereo not drawn) it is “inactive”.
As for `Cc1ccc(C(=O)N2CCn3c(nnc3C3CCNCC3)C2)cc1`, the entry is “inactive”; as for `O=C(NCc1ccncc1)c1cc(C2CC2)nc2c1c(C1CCCN1)nn2-c1ccccc1` (stereo not drawn), “inactive”.
The entry for `COc1cccc(N2C(=O)NC(=NC3CCCC3)C23CCN(Cc2ccsc2)C3)c1` (stereo not drawn) is “inactive”; for `COc1cccc(N2C(=O)NC(=NC3CCCCC3)C23CCCN(C(=O)c2ccccc2)C3)c1` (stereo not drawn) it is “inactive”.
With `CC(=O)N1CCC(c2nnc3n2CCNC3)CC1`, the compound was called inactive.
The entry for `CC1CCCCC1Nc1ncnc2c1CN(C1CCCNCC1)C(=O)CN2C` (stereo not drawn) is “inactive”; for `O=c1[nH]c(C2CCCN(Cc3cccc(Cl)c3)C2)nc2ccc(F)cc12` (stereo not drawn) it is “inactive”; for `O=C1NCc2ccccc2CC12CCN(Cc1ccc(O)cc1)CC2` it is “inactive”.
